From PubChem BioAssay (NCATS)
Results filed as inconclusive are left out. The source made the active and inactive calls. Calls follow the shape of the dose curve; as a rule, active = well fitted cell-killing curve with a large enough effect; inconclusive = small, poorly fitted or top-dose-only effect, or effect the other way; inactive = no such curve, though single readings can be large or run the other way.

Assay: Quantitative High-Throughput drug screen in 47 multiple myeloma cell lines against the NCATS MIPE library collection: KMS12BM_JCRB cell viability assay (AID 1918971); also: nearly all actives have a fitted effect of over 35% in size
Settings: KMS12BM myeloma viability, CellTiter-Glo ATP, 48 h; series mostly up to 45.8 µM; viability, % of DMSO: at the top concentration
In short: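 Myeloma cells (500 per well) were exposed to MIPE 4.0 compounds by pin transfer and incubated 48 hours at 37C, 5% CO2. Viability was read as ATP by CellTiter-Glo luminescence, normalised to DMSO (100%) and media-only (0%) wells.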
Potency is read from the fitted curve at half-maximal effect.

| Compound | Potency | viability, % of DMSO |
| --- | --- | --- |
| CC(=O)Nc1ccc([C@H](C)C(=O)Nc2ncc(C(C)C)s2)cc1 | 2.35 µM (active) | – |
| CN[C@@H](C)C(=O)N[C@H]1CN(C(=O)CC(C)C)CC[C@H]2CC[C@@H](C(=O)NC(c3ccccc3)c3ccccc3)N2C1=O | 26.4 µM (active) | – |
| Cc1[nH]c(C=C2C(=O)Nc3ccc(S(=O)(=O)Cc4c(Cl)cccc4Cl)cc32)c(C)c1C(=O)N1CCC[C@H]1CN1CCCC1 | 23.5 µM (active) | – |
| Oc1ccc(C2=Cc3ccc(O)cc3OC2)cc1 | 2.96 µM (active) | – |
| CC(C)(C(=O)NCC(F)(F)C(F)(F)F)C(=O)N[C@@H]1C(=O)Nc2ccccc2-c2ccccc21 | – | 162% (inactive) |
| COc1ccc(-c2coc3cc(O)cc(O)c3c2=O)cc1 | – | 136% (inactive) |
| Cc1ccc(/C=N/NC(=O)c2ccccc2Oc2ccccc2)o1 | 23.5 µM (active) | – |
| CON=C(C(=O)N[C@@H]1C(=O)N2C(C(=O)OCOC(=O)C(C)(C)C)=C(C=Cc3scnc3C)CS[C@H]12)c1csc(N)n1 | – | 135% (inactive) |
| Cc1nc(N)sc1-c1ccnc(Nc2ccc(N3CCOCC3)cc2)n1 | 14.8 µM (active) | – |
| Cc1ccc(C(=O)Nc2cccc(C(F)(F)F)c2)cc1Nc1nc(-c2cccnc2)nc2c1cnn2C | 13.2 µM (active) | – |
| COCCOc1nc(-c2ccc(Cl)c(Cl)c2)n(-c2ccc(NC(=O)CCl)cc2)n1 | 16.6 µM (active) | – |
| O=c1cc(-c2cccc3c2Sc2ccccc2S3)oc(N2CCOCC2)c1 | 23.5 µM (active) | – |
| CC(C)n1cnc2c(NCCCCCCNC(=O)OC(C)(C)C)nc(NCCO)nc21 | 18.7 µM (active) | – |
| CC(C)n1nc(-c2ccc3oc(N)nc3c2)c2c(N)ncnc21 | 0.0526 µM (active) | – |
| CN1C[C@H]2c3ccccc3Oc3ccc(Cl)cc3[C@@H]2C1 | – | 102% (inactive) |
| O=C(CCCCCCC(=O)Nc1ccccc1)NO | 2.35 µM (active) | – |
| COc1cccc([C@@H](C)NCCCc2ccccc2Cl)c1 | – | 133% (inactive) |

| Compound | Potency | viability, % of DMSO |
| --- | --- | --- |
| CC(=O)N(C)C1(c2ccccc2)CCN(CCC[C@]2(c3ccc(Cl)c(Cl)c3)CCCN(C(=O)c3ccccc3)C2)CC1 | 20.9 µM (active) | – |
| O=C(O)C=Cc1ccc(O)c(O)c1 | 20.9 µM (active) | – |
| CC(=NNC(=S)N1CCC1)c1ccccn1 | 0.0042 µM (active) | – |
| COc1ccc(C2CC(c3ccccc3)=NN2c2ccc(S(N)(=O)=O)cc2)cc1 (centres undefined) | 18.7 µM (active) | – |
| COCCOC(=O)C1=C(C)NC2=C(C(=O)CC(c3ccccc3OC)C2)C1c1cccc(O)c1 (centres undefined) | 10.5 µM (active) | – |
| CCn1c(C(=O)N(C2CC2)C2CC2)cc2c3c(ncn3C)c(Nc3cc(C)n(C)n3)nc21 | – | 148% (inactive) |
| O=C1Nc2ccc(Cl)cc2C(C#CC2CC2)(C(F)(F)F)O1 (centres undefined) | 23.5 µM (active) | – |
| O=C1NC(=O)C(=Cc2cccc(C(F)(F)F)c2)S1 | 20.9 µM (active) | – |
| CC(C)(C)OC(=O)N[C@H]1CCCCCC=C[C@@H]2C[C@@]2(C(=O)NS(=O)(=O)C2CC2)NC(=O)[C@@H]2C[C@@H](OC(=O)N3Cc4cccc(F)c4C3)CN2C1=O | – | 116% (inactive) |
| COCCCCC(=NOCCN)c1ccc(C(F)(F)F)cc1 | 20.9 µM (active) | – |
| CC[C@@]1(O)C[C@H](O[C@H]2C[C@H](N(C)C)[C@H](O[C@H]3C[C@H](O)[C@H](O[C@H]4CCC(=O)[C@H](C)O4)[C@H](C)O3)[C@H](C)O2)c2c(cc3c(c2O)C(=O)c2c(O)cccc2C3=O)[C@@H]1C(=O)OC | 0.148 µM (active) | – |
| CCC(=O)NC[C@H](Cc1ccc(OCCc2nc(-c3ccccc3)oc2C)cc1)NC(C)=CC(=O)c1ccc(C(F)(F)F)cc1 | 26.4 µM (active) | – |
| CCN(CC)CCOc1ccc(C(=C(Cl)c2ccccc2)c2ccccc2)cc1 | – | 156% (inactive) |
| COC(=O)N[C@H](C(=O)N1CCC[C@@H]1c1ncc(-c2ccc(-c3ccc(-c4cnc([C@@H]5CCCN5C(=O)[C@@H](NC(=O)OC)C(C)C)[nH]4)cc3)cc2)[nH]1)C(C)C | 20.9 µM (active) | – |
| CO[C@H]1C[C@@H]2CC[C@@H](C)[C@@](O)(O2)C(=O)C(=O)N2CCCC[C@@H]2C(=O)O[C@H]([C@H](C)C[C@@H]2CC[C@H](OCCO)[C@H](OC)C2)CC(=O)[C@H](C)C=C(C)[C@@H](O)[C@@H](OC)C(=O)[C@H](C)C[C@H](C)C=CC=CC=C1C | 4.18 µM (active) | – |
| Nc1nc(F)nc2c1ncn2[C@@H]1O[C@H](COP(=O)(O)O)[C@@H](O)[C@H]1O | 16.6 µM (active) | – |
| CCCCCCCCCCCC1=C(O)C(=O)C=C(O)C1=O | 23.5 µM (active) | – |
